Screening data as filed in PubChem BioAssay.
Compounds with a hit are over-represented: about 9.3% of the library has one in this group of screens.
Rab9 promoter act = Rab9 promoter activation | Huh7 Rab9 promoter-luciferase reporter, luminescence, 24 h | Potency, µM (doses to about 9.22 µM), for inactives: at the highest dose activation, negative = inhibition, hits mostly activators | 320,000 tested, 2.8% active; also: % of control where 0% means no effect; nearly all actives have a fitted effect of over 60% in size
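Quantitative HTS format; Huh7 Rab9-luciferase reporter cells (1500/well) receive compound 2 h post-plating, incubate 24 h at 37 °C, then get luciferase reagent for 10 min before luminescence reading.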
ELG1 genotox = inducers of genotoxicity in HEK293T ELG1-luciferase cells; HEK293T ELG1-luciferase reporter, luminescence, 16 h; Potency, µM (series often up to 46 µM), for the others: at the top dose activity change, positive = activation, hits mostly activators; 330,000 tested, 1.3% active; AID 504466; also: % of control where 0% means no effect; nearly all actives have a fitted effect of over 60% in size
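Quantitative HTS format in 1536-well plates. HEK293T ELG1-luciferase reporter cells receive test compound and are incubated 16 hr at 37 °C, 5% CO2; ONE-Glo added, 30 min room temperature, then luminescence read.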
ELG1 DNA repair = inhibitors of ELG1-dependent DNA repair in HEK293T cells. Potency, µM (doses to about 46.1 µM), for inactives: at the top dose activity change, negative = inhibition, most hits filed as inhibitors. AID 504467. 330,000 tested, 2.3% active. HEK293T ELG1-luciferase reporter, luminescence, 16 h; DNA damage induced by 5-fluorouridine; also: % is scaled to controls: 0 for no effect and ±100 for the full control effect; nearly all actives have a fitted effect of over 55% in size
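Quantitative HTS, concentration-response format. 2,000 cells/well co-treated with 5-fluorouridine and compound, 16 hr in 5% CO2 at 37 °C; ONE-Glo luminescence read after 30 min.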
FLuc modulator = firefly luciferase modulation, counter-screen for miR-21 project; 360,000 tested, 6.9% active; Potency, µM (doses to about 57.5 µM), for the others: at the top dose activity change, negative = inhibition, most hits filed as inhibitors; purified FLuc, Km substrates, luminescence inhibition;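 also: plate controls were vehicle for no effect and reference inhibitor for full effect; nearly all actives have a fitted effect of over 55% in size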
Target sequence (P08659 whole entry, looked up): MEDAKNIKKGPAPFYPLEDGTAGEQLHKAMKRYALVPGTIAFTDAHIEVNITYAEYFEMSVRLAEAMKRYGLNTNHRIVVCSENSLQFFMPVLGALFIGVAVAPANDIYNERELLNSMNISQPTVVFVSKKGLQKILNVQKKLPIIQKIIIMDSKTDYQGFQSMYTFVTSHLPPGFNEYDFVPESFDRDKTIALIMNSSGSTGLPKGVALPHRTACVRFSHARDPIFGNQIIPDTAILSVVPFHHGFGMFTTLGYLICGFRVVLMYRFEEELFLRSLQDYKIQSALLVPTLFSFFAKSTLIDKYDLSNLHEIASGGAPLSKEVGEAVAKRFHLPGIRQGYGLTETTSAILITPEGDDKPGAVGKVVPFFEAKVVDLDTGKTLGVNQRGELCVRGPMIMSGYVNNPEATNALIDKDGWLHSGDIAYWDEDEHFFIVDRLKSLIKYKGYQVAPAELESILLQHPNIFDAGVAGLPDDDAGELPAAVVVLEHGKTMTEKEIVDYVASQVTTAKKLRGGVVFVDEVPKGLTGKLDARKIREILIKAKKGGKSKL
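Purified P. pyralis luciferase, 10 nM final, with Km-level 10 uM D-luciferin and 10 uM ATP in 50 mM Tris acetate pH 7.5, 10 mM Mg acetate, 0.01% Tween-20, 0.05% BSA; 6-point qHTS titration about 60 µM downward; luminescence read.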
SMN2 splice enh = increases expression of the SMN2 splice variant; HEK293 SMN2-luciferase splicing reporter, luminescence, 30-36 h; 210,000 tested, 2.8% active; Potency, µM (highest dose often 46.1 µM), inactives show at the highest dose activity change, positive = activation, hits mostly activators; also: % of control where 0% means no effect; nearly all actives have a fitted effect of over 55% in size
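HEK293 cells carry an SMN2 minigene-luciferase reporter in which exon 7 inclusion puts luciferase in frame. Cells were seeded at 2000 cells/well, attached for 10-12 hours, then exposed to compounds for 30-36 hours at 37C before ONE-Glo luminescence.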
NPC1 promoter act = activates the NPC1 promoter. Huh7 NPC1 promoter luciferase reporter, 24 h. Potency, µM (series often up to 9.22 µM), for inactives: at the highest dose activation, most hits filed as activators. 320,000 tested, 2.4% active; also: % of control where 0% means no effect; nearly all actives have a fitted effect of over 60% in size
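In 1536-well qHTS, Huh7 cells harboring an NPC1 promoter–luciferase construct received compound for 24 h; activation was quantified by luminescence following luciferase reagent addition.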
An asterisk follows results filed as active; ? = inconclusive; . = not tested or not shown. Calls follow the shape of the dose curve; as a rule, active = well fitted curve in the direction sought with a large enough effect; inconclusive = small, poorly fitted or top-dose-only effect, or another doubt; inactive = no such curve, though single readings can be large; an effect the other way counts as inactive or inconclusive. Potency is read from the fitted curve at half-maximal effect.

SMILES	Rab9 promoter act	ELG1 genotox	ELG1 DNA repair	FLuc modulator	SMN2 splice enh	NPC1 promoter act
COc1ccc(-c2nc(-c3ccc4c(c3)OCO4)[nH]c2-c2ccc(OC)cc2)cc1	-0.6%	-13.7%	18.4µM*	-3.8%	-89.9%	-11.8%
CCOC(=O)CC1COc2ccccc2N1C(=O)c1cccc([N+](=O)[O-])c1 (centres undefined)	-2.5%	-3.3%	-11.4%	-2.3%	.	-3.5%
CSc1nc2ccc3nc(NC(=O)c4ccccc4)sc3c2s1	3.55µM*	?	?	?	?	3.16µM*
O=C(Nc1cccc(NC(=O)c2sc3ccccc3c2Cl)c1)c1ccco1	9.6%	-7.8%	?	2.69µM*	20.9%	12.5%
COc1cc2c(cc1OC)CN(c1ccc(F)cc1[N+](=O)[O-])CC2	?	13.0%	?	12µM*	.	22.9%
Cc1ccc(C2NC(=O)c3sc(=S)n(-c4ccccc4)c3N2)cc1 (centres undefined)	-11.3%	-6.5%	-9.6%	-9.1%	-15.9%	-5.5%
COCCn1c(C)cc(C(=O)COC(=O)c2ccc3ncsc3c2)c1C	2.82µM*	?	?	6.75µM*	15.3%	2.82µM*
CCOc1ccc(OCc2ccc(C(=O)NCc3ccncc3)o2)cc1	?	?	0.2%	-20.6%	16.5%	?
Nc1ccc(/C=C/C(=O)c2cccs2)cc1	3.55µM*	?	?	1.35µM*	.	3.98µM*
O=C(CSc1nnc2ccccn12)Nc1nsc(-c2ccccc2)n1	-0.4%	-1.6%	-24.6%	15.1µM*	10.6%	11.0%
COc1ccc(-c2sc3ccc(N4CCOCC4)cc3c2C#CC(C)(C)O)cc1	-7.3%	-2.5%	-13.6%	1.9%	.	-1.7%
N=C1C(=O)OCC1c1cc(Cl)ccc1NC(=O)Nc1ccccc1 (centres undefined)	-4.9%	-2.2%	-10.4%	0.7%	-16.4%	-3.0%
CCCOC(=O)Nc1ccc(N2CCCCC2)cc1	.	.	.	3.01µM*	14.1µM*	.
Cc1c(N=Cc2nc3ccccc3[nH]2)c(=O)n(-c2ccccc2)n1C	8.0%	-0.4%	?	13.5µM*	-35.3%	13.5%
O=C(/C=C/c1cccnc1)c1cc(F)ccc1O	-7.0%	0.3%	?	-7.8%	.	-3.3%
O=C(Nc1cnc2ccccc2c1)C1COc2ccccc2O1 (centres undefined)	3.98µM*	?	?	13.5µM*	-5.6%	24.6%
CCn1c(SCC(=O)NCCc2ccc(OC)c(OC)c2)nc2c1c(=O)n(C)c(=O)n2C	-8.2%	-1.4%	0.0%	-0.8%	-6.9%	-5.5%
CCc1ccc(OCc2ccc(C(=O)NCc3ccccn3)o2)cc1	?	?	?	?	5.01µM*	?
CCOc1ccc(N2CC(NC(=O)c3cc4ccccc4o3)CC2=O)cc1 (centres undefined)	.	.	.	-1.9%	.	.
O=C1C(=Cc2ccc(Br)o2)C(=O)c2ccccc21	21.7%	7.1%	17.3%	13.5µM*	9.2%	9.1%
CCN1CC(CNCc2cn(-c3ccc(OC)cc3)nc2-c2ccccc2Cl)CC1=O (centres undefined)	2.8%	0.2%	7.2%	?	.	-6.0%
COc1ccc(C)cc1NCc1ccc([N+](=O)[O-])cc1	4.2%	0.9%	?	3.5%	.	-4.3%
Cc1ccc(-c2nn3c(C)nnc3s2)cc1NC(=O)c1ccc(-c2ccc(Cl)cc2Cl)o1	-18.1%	5.0%	-19.8%	?	-45.5%	-13.2%
N#C/C(=C\c1ccccc1[N+](=O)[O-])C(=O)Nc1ccc(S(N)(=O)=O)cc1	-8.7%	-1.3%	-3.6%	-1.4%	.	-2.4%
CCN(CC)S(=O)(=O)c1cc(NC(=O)C(C)N2CCc3ccccc32)ccc1C (centres undefined)	-4.3%	-9.3%	?	2.3%	-59.6%	-8.5%
SMILES	Rab9 promoter act	ELG1 genotox	ELG1 DNA repair	FLuc modulator	SMN2 splice enh	NPC1 promoter act
CC1CCN(C(=O)Cn2nnc(-c3ccc(C(C)C)cc3)n2)CC1	2.5%	-2.4%	-2.8%	16.9µM*	.	8.1%
Nc1nonc1-n1nnc(C(=O)N/N=C/c2c(F)cccc2Cl)c1-c1ccc2c(c1)OCO2	-3.8%	-3.6%	4.4%	0.6%	.	-11.1%
CCc1ccc2c(c1)c(=O)c(C(=O)c1ccc(C)cc1)cn2CC(=O)Nc1ccccc1C	.	.	.	0.2%	14.9%	.
COc1ccc(/C=C/C(=O)c2ccc[nH]2)c(OC)c1OC	?	?	?	8.49µM*	?	?
O=C(COc1cccc(NC(=O)c2cccs2)c1)c1ccc(F)cc1	11.1%	-5.5%	?	23.9µM*	-32.2%	1.4%
CCc1ccc(C2CC(c3ccco3)=NN2S(C)(=O)=O)cc1 (centres undefined)	0.316µM*	?	?	1.35µM*	0.501µM*	0.447µM*
CCCNC(=O)c1cc2n(n1)CCCN(Cc1ccc(C)cc1)C2=O	.	.	.	0.0%	.	.
Cc1ccc(C(=O)NCCC(=O)N2CCCC2)cc1	3.16µM*	23.1µM*	?	10.7µM*	.	3.98µM*
O=C(O)COc1cccc(NC(=O)c2ccccc2)c1	-1.4%	-1.1%	10.0%	?	20.5%	1.7%
CCc1nnc(NC(=O)c2cccc(NC(=O)C(C)C)c2)s1	?	28.9%	?	?	15.8µM*	?
O=C(Nc1ccc(N2CCN(C(=O)c3ccccc3)CC2)cc1)c1cccnc1	-2.3%	-8.5%	?	3.5%	.	2.7%
CC(=O)Nc1ccc(NC(=O)C2CCC(N3C(=O)C4C5C=CC(C6CC56)C4C3=O)CC2)cc1 (centres undefined)	-1.7%	3.4%	9.8%	-1.1%	.	-1.5%
O=c1oc2c(O)cccc2cc1-c1nc2ccccc2[nH]1	0.794µM*	?	?	0.675µM*	.	0.562µM*
COc1c(OC(C)=O)ccc(/C=C/c2ccc3ccccc3n2)c1[N+](=O)[O-]	?	?	?	1.51µM*	22.4µM*	?
COc1cc(OC)cc(C(=O)NCCc2csc(-c3ccc(C(F)(F)F)cc3)n2)c1	.	.	.	-12.0%	.	.
O=C(CSc1nnc(-c2cccs2)o1)OC1CCCCC1	4.1%	1.7%	-1.3%	23.9µM*	-3.0%	-3.6%
CCOC(=O)c1sc(NC(=O)c2ccccc2OCC)nc1C	?	-0.8%	4.8%	-20.0%	-25.6%	?
Cc1cccc(NC(=O)CC2CCC2)c1	4.5%	5.0%	26.9%	-11.4%	3.7%	8.9%
O=C(Nc1ccc2oc(-c3ccccc3F)nc2c1)c1ccc2c(c1)OCCO2	20.9%	-15.7%	?	6.75µM*	-39.1%	14.1%
COCc1nnc(NC(=O)c2sc3ccccc3c2Cl)s1	?	?	?	5.36µM*	7.7%	?
Cc1ccnc(NC(=O)Nc2ccc(Br)cc2Cl)c1	0.631µM*	?	?	0.477µM*	2.24µM*	1µM*
